The structures appear in SMILES notation. Hit rate of the full screen: of about 68,000 compounds, about 2,700 (4%) showed an effect of 50% or more. The sample as a whole holds a higher share of strong results than the screen did.

INHIBITION data for 106 molecules are collected here from ChEMBL document CHEMBL4513216, “Probing the Open Global Health Chemical Diversity Library for Multistage-Active Starting Points for Next-Generation Antimalarials” (ACS Infect Dis, 2020).

The subject of the experiment is Plasmodium berghei. Kind of experiment: Screen against P. berghei liver stage (PbLuc), transformed with Luciferase, at 2uM. It counts as functional, HepG2. Conditions: tested at 2 uM.
Consider `CCN(CC)c1nc2sc(C(=O)NCC(=O)OC)cc2s1`, for which the INHIBITION is given as 5.1%. In the case of `CN(C)CCOCC1CN(Cc2cccs2)Cc2ccnn2C1` (stereo unspecified), the INHIBITION is -85.93%.

In the case of `O=S(=O)(c1cccc(F)c1)N1C[C@H]2CC[C@@H](C1)N(Cc1ccccc1)C2`, the INHIBITION is recorded as -13.58%.

For the molecule `C1CCCN(c2nc(C3CC3)no2)CC1`, the INHIBITION is 28.02%. Regarding `CC(c1ccco1)N(C(=O)c1cc2c([nH]c1=O)CCCC2=O)C1CC1` (stereo unspecified), the INHIBITION was -8.3%. The same measure for `Cc1ccc(CNC(CN2CCN(C)CC2)c2ccccc2)cc1` (stereo unspecified): -10.6%.

In the case of `CSCc1noc(Cn2ncn3cccc3c2=O)n1`, the INHIBITION is given as 46.15%. With `CCC1(CC)Cc2ccccc2-c2nc(CN(C)C)nc(O)c21` the figure was 29.02%; with `Cc1oncc1C(=O)N1CC[C@H]2[C@H](CO[C@@H]2CNS(C)(=O)=O)C1`, 11.37%; with `CC(C)c1nc(C2CCCN2CC(=O)N2CCNC2=O)no1` (stereo unspecified), 57.33%. With `Cc1ccc(C(=O)NCCC2CCN(C)CC2)cc1N(C)S(C)(=O)=O` the figure was 36.05%; with `Cc1nc(O)c2nnn(C[C@H]3CCCN3C(=O)C(C)(C)C)c2n1`, -47.12%; with `COC1CCN(S(=O)(=O)N2CCCC2c2ccco2)CC1` (stereo unspecified), 36.28%. The same measure for `CN(CCc1cccc2ccccc12)Cc1nc(N)nc(N(C)C)n1`: -3.1%; for `NC(=O)CCn1cc(CNCCCc2ccccc2O)c2ccccc21`: 57.34%; for `CCCn1nccc1NC(=O)CN1CCc2c(nc(C3CC3)n2C)C1`: 49.6%. Turning to `O=C(CSc1nnc[nH]1)NCc1cccs1`, the INHIBITION amounted to 59.03%. Consider `Cc1nc(NC(=O)c2ccc(-n3ncc(C#N)c3N)cc2)sc1C`, for which the INHIBITION was 78.98%.

As to `CNC(=O)Cc1ccc(NC(=O)NCc2nc(C)sc2C)cc1`, the INHIBITION is recorded as 45.82%. For the molecule `OCCN1CCN(CC(O)c2cc(Cl)ccc2Cl)CC1` (stereo unspecified), the INHIBITION is -21.76%. Regarding `CC(CNC(=O)N1CCC(CO)CC1)Cc1cccs1` (stereo unspecified), the INHIBITION is recorded as 21.24%.

Turning to `CCc1cc(=O)n(CC(=O)NCC2CCCO2)c(-c2cccc(F)c2)n1` (stereo unspecified), the INHIBITION was 23.65%.

As to `COc1cccc(CC(=O)N2CCC3(CC2)OCCCC3O)c1OC` (stereo unspecified), the INHIBITION is reported as 3.4%. With `Cc1ccc(C(=O)N2C[C@H]3CCC[C@@]3(COCC3CCOCC3)C2)o1` the figure was -35.36%.

On to `O=C(CN1CCOC(Cn2cccn2)C1)NCc1ccccn1` (stereo unspecified), for which the INHIBITION is -12.75%. Take `Cc1[nH]c2c(C)ccc(C)c2c1CC(=O)NCCNc1cccnc1`: the INHIBITION is reported as 64.92%. The same measure for `O=C(NC1CCN(c2cccc(OC(F)(F)F)c2)C1=O)C1CC1` (stereo unspecified): -0.13%; for `CCC(CC)c1cc(CNC(=O)N2CCOC(C)C2)on1` (stereo unspecified): -40.76%; for `CCc1csc(CNc2nc3c(s2)c(C)nn3C)n1`: 28.14%.

Take `N#Cc1nc(COc2ccc3c(c2)OCO3)oc1NC1CCCCC1`: the INHIBITION was determined as 66.74%. The same measure for `CNC(=O)COc1cccc(CNC(=O)c2c(C)noc2C(C)C)c1`: 74.35%. As to `COCC1CN(CCOc2ccc(Cl)cc2)Cc2c1cnn2C` (stereo unspecified), the INHIBITION is -17.24%.

Consider `CCS(=O)(=O)N1CCOC(CCCc2ccccc2)C1` (stereo unspecified), for which the INHIBITION was found to be 1.94%. For `CN(C)c1nccc(N(C)Cc2nc3ccccc3n2C)n1`, the INHIBITION was 13.51%. Turning to `CN1CCN(C(=O)c2cccn2C)c2ccccc2C1`, the INHIBITION is -9.98%. With `Cc1nc(CN2CCC(N3CCN(C)C3=O)CC2)no1` the figure was 40.17%. As for `COCCNC(=O)CCNc1cc(C)nc(-c2ccncc2)n1`, the INHIBITION amounted to 69.06%. With `N#CCCN(C(=O)CN1CCCC1c1ccsc1)c1ccccc1` (stereo unspecified) the figure was -37.2%; with `CC(=O)N1N=C(c2ccccc2)OC1C(=O)NCCc1ccc(C)cc1` (stereo unspecified), 34.18%; with `CC(c1ccncc1)N(C)S(C)(=O)=O` (stereo unspecified), -22.2%.

For the molecule `O=C1NCCN1CCNc1cc(-c2ccccc2)nc2ccnn12`, the INHIBITION is listed as -8.8%. With `CCC1=NN2C(=N)C(=Cc3cccn3-c3ccc(Cl)cc3)C(=O)N=C2S1` the figure was -3.11%. With `COCCN1CCO[C@H]2CN(C(=O)c3cccs3)C[C@H]21` the figure was 13.26%. For the molecule `CC1CNC(=O)CCN1Cc1cc(O)c2cccc(F)c2n1` (stereo unspecified), the INHIBITION is 18.31%.

Take `CCCNC(=O)c1nn(CC)cc1Cl`: the INHIBITION was -40.28%. For the molecule `CCOc1cc(C)nc(N2CCN(C(=O)c3csnn3)CC2)n1`, the INHIBITION is reported as -14.16%. Take `OCC1(Cc2ccc(Cl)cc2)CCN(Cc2ccccc2O)CC1`: the INHIBITION was -58.31%. Take `COc1c(CNC2CCOc3c(Cl)cccc32)c(C)nn1C` (stereo unspecified): the INHIBITION was 24.64%. The same measure for `O=C(CCO)N1C[C@H]2CN(c3ccccc3)C(=O)[C@H]2C1`: 54.01%. The same measure for `CN1CCCN(C(=O)NCCNc2ncccn2)CC1`: -3.93%; for `O=C(OC1CCC1)c1ncccc1OCC(F)(F)F`: 21.72%.

Consider `O=C(c1cccc(CNCC=Cc2ccccc2)c1)N1CCCC1`, for which the INHIBITION is 4.49%.

Take `O=C(Nc1cnn(CCN2CCOCC2)c1)c1ccccc1Cl`: the INHIBITION is on record as 28.33%. Take `Cn1ccnc1CN(CCO)Cc1ccc(C(F)(F)F)cc1`: the INHIBITION is on record as 9.42%.

With `Cc1c(C(=O)NCCC(=O)N2CCCC2)cccc1-c1ccccn1`, the INHIBITION came out at 59.67%. Take `c1cncc(COCc2nnc3n2CCN(Cc2ccco2)C3)c1`: the INHIBITION is -8.22%. The same measure for `O=S(=O)(NC1CCC12CCN(CC1CC1)CC2)c1ccccc1` (stereo unspecified): -3.36%. With `CC(C(=O)N1CCCC1)N1CCC(c2nccn2CC2CCC2)CC1` (stereo unspecified), the INHIBITION is on record as -19.54%. With `CSCC(C)(O)CNc1cccc(F)c1C#N` (stereo unspecified) the figure was 52.6%; with `CCn1ncc2[nH]c(-c3cc4c(cc3OC)OCO4)nc21`, 27.42%. For the molecule `Cc1nc([C@H]2C[C@@H]3CCN(Cc4scnc4C)C[C@H]3O2)no1`, the INHIBITION amounted to 40.64%. With `CN(Cc1cc2n(n1)CCN(C(=O)[C@H]1CCCO1)C2)Cc1nccs1`, the INHIBITION was 24.08%. The same measure for `COc1ccc(C)cc1Nc1nc2c(C)nn(C)c2c(=O)n1C`: -103.52%; for `Cc1ccc2nc(C)c(C)c(C(=O)NCCCn3cnnc3)c2c1`: 10.78%; for `CC(=O)c1ccc(S(=O)(=O)NCc2cccnc2N(C)C)cc1`: 4.18%. With `Clc1ccc(C2(CNC3=NCCN3)CC2)cc1`, the INHIBITION is on record as 53.98%. The same measure for `CCOCCN1CCN(Cc2cccc(C(=O)N(C)C)c2)CC1`: 10.62%; for `Cc1nsc(N2CCCN(C(=O)c3ccc4[nH]ccc4c3)CC2)n1`: 24.36%. The same measure for `Cc1cc(C2CCC2)nc(NCCC23CCCN2CCC3)n1`: -44.93%; for `COc1ccc(C(=O)C2CCCN(CCc3ccccc3)C2)c(OC)c1` (stereo unspecified): -18.81%; for `O=C(NCC1(Sc2ccccc2)CC1)c1cc[nH]n1`: 32.51%. Take `Cc1nn(CCO)c(C)c1CNCc1cccnc1N(C)C`: the INHIBITION is on record as 23.42%. Take `Cc1cccc(N2CCN(C(=O)Cc3ccccc3O)C(C)C2)n1` (stereo unspecified): the INHIBITION was found to be 10.49%. With `O=C1CSC(c2ccncc2)c2c[nH]nc2N1` (stereo unspecified) the figure was 76.13%; with `COc1ccc(CC(=O)N2CCCC(Cn3cc(CN)nn3)C2)cc1` (stereo unspecified), 12.43%.

With `N#CCCCOc1cccnc1NC(=O)CCC1CCCC1`, the INHIBITION was -54.22%.

In the case of `CCCc1noc(CCC(=O)Nc2cc(C(F)(F)F)c[nH]c2=O)n1`, the INHIBITION is 43.44%. As for `CCC[C@@H]1CN(c2ncnc3sccc23)C[C@H]1NS(C)(=O)=O`, the INHIBITION was found to be 46.58%.

Regarding `COCCN1CCCC2(CCN(c3nccnc3N(C)C)C2)C1=O` (stereo unspecified), the INHIBITION amounted to -38.59%. As for `CN1C[C@H]2CC[C@@H](C1)N(Cc1ccccc1OCCN1CCOCC1)C2`, the INHIBITION is reported as 32.1%. As to `Cc1nc2c(c(N3CC=CC3)n1)CCN(c1ncccc1C(N)=O)CC2`, the INHIBITION was -11.31%.

For the molecule `O=C(NCc1nc[nH]n1)c1cc(COc2cccc(F)c2)[nH]n1`, the INHIBITION is 10.22%. On to `COc1ccccc1CNC(Cc1cccs1)c1nc(C)c(C)s1` (stereo unspecified), for which the INHIBITION was 46.15%.

For the molecule `CCC(=O)NCc1cc(C2CC2)n(C2CCCC2)n1`, the INHIBITION was 50.7%. As for `O=C(c1cnc(-c2cccs2)s1)N1CCCC(n2ccnc2)C1` (stereo unspecified), the INHIBITION is recorded as 64.16%. As for `CC(C)C(=O)N(C)Cc1nnc2n1CCCCC2`, the INHIBITION is reported as 21.82%.

Consider `CC(C)N1CCN(CCn2cnc3c(F)cccc3c2=O)CC1`, for which the INHIBITION came out at -13.34%. `O=C(N[C@H]1COC[C@@H]1N1CCCC1)c1c[nH]nc1C1CCCCC1`: the INHIBITION worked out at 77.54%.

With `Fc1ccc(-c2nnc(CN3CCOC(Cn4cncn4)C3)o2)cc1` (stereo unspecified), the INHIBITION came to -77.99%.

As to `Cn1c(CCNC(=O)C2CCCN(C3CCOCC3)C2)n[nH]c1=O` (stereo unspecified), the INHIBITION is listed as -36.65%. With `COCC(=O)N1CCC(Oc2cccc(C)c2)CC1` the figure was 58.53%; with `NC1(C(=O)NCCC2CN(Cc3ccco3)CCO2)CCCC1` (stereo unspecified), 18.98%; with `COC(=O)N1CCCN(C(=O)c2cccc3cccnc23)CC1`, 5.72%. For the molecule `CCO[C@@H]1CCN(C(=O)N(C)C)[C@@H]1Cc1cnn(C)c1`, the INHIBITION worked out at 63.84%.

As to `Cc1cnc(Nc2cccc(C3CCCN3Cc3cn(C)nc3C)n2)s1` (stereo unspecified), the INHIBITION came out at -15.38%. With `Cn1cc(CN2C[C@@H]3COC[C@]3(CNC(=O)c3ccccc3)C2)cn1` the figure was 23.43%; with `C1CCC(CN2Cc3nnn(CC4CC4)c3C(COCC3CC3)C2)C1` (stereo unspecified), -6.19%; with `O=C(c1cc2c(s1)CCCC2)N1CCCC1Cn1cccn1` (stereo unspecified), 1.61%.

With `CC(C)CN1C[C@H](COCc2ccccc2)Oc2ncccc2C1=O`, the INHIBITION is on record as 37.74%.

As for `Cc1ccc2cccc(Oc3nc(C)c(C(=O)O)s3)c2n1`, the INHIBITION is on record as 27.11%.

`Cc1cc2nc(CO[C@H]3CN(C4CCCCC4)C[C@H]3F)[nH]c2cc1C`: the INHIBITION is 18.65%. For the molecule `Cc1cc(C(=O)N2CCC3(CC2)c2nc[nH]c2CCN3CC(C)C)no1`, the INHIBITION is listed as 37.63%. `CCN(CC)S(=O)(=O)N1C[C@@H](c2ccccc2)[C@H]2[C@H]1CCCCCN2C`: the INHIBITION is 20.71%. Consider `COCCN1CCC2(CCN(C(=O)c3ccc(F)cc3)CC2)C1=O`, for which the INHIBITION is 4.59%. In the case of `CCC(C)(CNC(=O)Nc1nncs1)N1CCOCC1` (stereo unspecified), the INHIBITION is listed as -42.64%. `CC(C)NC(=O)C1CN(C(=O)Nc2cccc(F)c2)CC12CCOCC2` (stereo unspecified): the INHIBITION is recorded as 9.53%.
